Screening data: PubChem, several laboratories
Shown are actives, neighbours in structure and some others; about 1.9% of the full set was active somewhere.
GRK2 inh = compounds blocking aptamer binding on GRK2 – biochemical, human GRK2, bead flow cytometry, HTS, primary screen. inhibition of aptamer binding, % at 10 µM. FAM-aptamer displacement from GRK2. Beta-adrenergic receptor kinase 1 (Homo sapiens), P25098. hit rate 0.59% among 330,000;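 active = inhibition of aptamer binding above 40%, roughly 3 SD of noise, on plates passing a quality check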;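 note: median bead fluorescence of bound FAM aptamer so fluorescent compounds give negative values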
Target sequence (P25098 whole entry, looked up): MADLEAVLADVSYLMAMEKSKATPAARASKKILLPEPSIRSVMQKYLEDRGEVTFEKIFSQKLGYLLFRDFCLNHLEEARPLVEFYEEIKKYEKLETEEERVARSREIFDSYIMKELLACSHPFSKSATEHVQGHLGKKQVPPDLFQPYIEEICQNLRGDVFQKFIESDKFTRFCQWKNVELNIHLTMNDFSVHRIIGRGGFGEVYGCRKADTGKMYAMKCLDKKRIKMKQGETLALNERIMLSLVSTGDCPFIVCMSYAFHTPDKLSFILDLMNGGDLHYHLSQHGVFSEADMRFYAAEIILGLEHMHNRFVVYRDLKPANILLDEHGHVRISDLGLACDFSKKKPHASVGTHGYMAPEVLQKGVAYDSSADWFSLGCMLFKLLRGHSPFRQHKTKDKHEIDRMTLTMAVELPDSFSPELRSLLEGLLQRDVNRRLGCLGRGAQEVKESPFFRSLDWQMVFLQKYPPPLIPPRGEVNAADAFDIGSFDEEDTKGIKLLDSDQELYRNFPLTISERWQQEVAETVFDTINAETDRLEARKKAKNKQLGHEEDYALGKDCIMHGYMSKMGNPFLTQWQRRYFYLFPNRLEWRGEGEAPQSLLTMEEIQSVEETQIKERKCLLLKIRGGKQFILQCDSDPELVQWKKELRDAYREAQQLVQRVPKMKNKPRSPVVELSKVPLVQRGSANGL
PABP polyA inh = PABP poly(A) RNA binding inhibitors, primary screen, biochemical, fluorescence polarization, uHTS; Polyadenylate-binding protein 1 (Homo sapiens), P11940; inhibition, % at 35 µM; hit rate 1% among 290,000; AID 2014, 2009;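 note: calls also rest on retests at 20 µM and on dose response follow-up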
PABP1 MLLE inh = inhibitors of PABP1 MLLE–PAM2 peptide binding, primary screen, biochemical, fluorescence polarization, FITC-PAM2, GST-MLLE | Polyadenylate-binding protein 1 (Homo sapiens), P11940 | inhibition, % at 20 µM | hit rate 0.36% among 360,000 | AID 588489, 2011; in the data active = inhibition above about 35%, passing the limit was not always enough;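 note: plate controls were DMSO wells with GST-MLLE for no effect and wells lacking GST-MLLE protein for full effect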
eIF4H FP inh = human eIF4H binding inhibitors, primary screen, translation initiation inhibitor project, biochemical, uHTS, fluorescence polarization; AID 2012, 2009; eIF4H fluorescence polarization binding assay; inhibition, % at 35 µM; hit rate 0.94% among 290,000;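 note: calls also rest on retests at 20 µM and on dose response follow-up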
PERK inh = block of dimerizer-induced PERK translation repression, primary screen, PERK inhibitor project, CHO PERK-DD cells, SEAP luminescence, HTS | hit rate 0.17% among 220,000 | CHO PERK-DD fusion, SEAP luminescence translation reporter | inhibition, % at 5.6 µM | AID 1416, 2008;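 active = inhibition above the mean inhibition of all tested compounds plus 3 SD, set separately per screening campaign, cut at about 2.9% in these data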;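 note: PERK kinase domain activated by AP20187 dimerizer at 100 nM; 0% = DMSO with dimerizer and 100% = rapamycin at 8.4 µM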
GRK2 inh confirm = GRK2 aptamer-displacing inhibitors, retest, confirmation, biochemical, cherry pick 1, bead flow cytometry. shares compounds with GRK2 inh. bead-bound GRK2, FAM-aptamer displacement. aptamer displacement, % at 10 µM. hit rate 4% among 2,000;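 active = aptamer displacement above 40%, near three times the noise of non-fluorescent compounds, on plates passing quality checks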;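 note: negative values mostly reflect intrinsic compound fluorescence rather than true enhancement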
Aptamer quench = quenches fluorescent RNA aptamer, GRK2 hit artifact; shares compounds with GRK2 inh; Fluorescent RNA aptamer beads, quenching, flow cytometry; stronger effect = higher value; fluorescence change (kMESF span), kMESF (concentration not given with the values); 110 tested, under 10 active; AID 504521;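 active = compounds whose bead fluorescence drops by more than 37 kMESF across the dose range, marking them as dye quenchers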
FAM quench CP1 = counter-screen for GRK2 aptamer inhibitors: fluorescent aptamer quenchers; 2,000 tested, under 10 active; Carboxyfluorescein RNA aptamer on beads, flow cytometry quenching; stronger effect = lower value; fluorescence response (% of DMSO), % at 10 µM; shares compounds with GRK2 inh;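 active = compounds that quench the bead-bound fluorescent RNA probe, cutting fluorescence to under half of the solvent control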;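 note: counterscreen run without GRK2 so only probe quenching by compound is measured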
An asterisk follows results filed as active. Unless noted, the rule behind the calls is not given here.

Results for O=C(Cn1c(NCCO)nc2ccccc21)NCC1CCCO1 (stereo not drawn) ?
GRK2 inh: 100*; PABP polyA inh: 13; PABP1 MLLE inh: 4; eIF4H FP inh: -7; PERK inh: 0; GRK2 inh confirm: -2; FAM quench CP1: 95

Results for COc1ccc2c(c1)c(=O)oc1c(C)c(OCc3ccc(C(=O)O)cc3)ccc12 ?
GRK2 inh: 0; PABP polyA inh: 10; PABP1 MLLE inh: 1; eIF4H FP inh: 70

How did Cc1ccc(S(=O)(=O)N(C)C)cc1NC(=O)COC(=O)C1=COCCO1 do in these assays?
GRK2 inh: 0; PABP1 MLLE inh: 3

What do the screens show for `CCN(CC)CCCN(C(=O)c1ccco1)c1nc(-c2ccc(C)cc2)cs1`?
GRK2 inh: 59*; PABP polyA inh: -11; PABP1 MLLE inh: -7; eIF4H FP inh: -7; PERK inh: 0; GRK2 inh confirm: -13; FAM quench CP1: 104

How did Cn1c(SCC(=O)NCc2ccco2)nnc1-c1cccs1 do in these assays?
GRK2 inh: 86*; PABP polyA inh: -8; PABP1 MLLE inh: 9; eIF4H FP inh: 1; PERK inh: 1; GRK2 inh confirm: 3; FAM quench CP1: 100

Results for COC(=O)c1ccccc1NC(=O)COC(=O)CO/N=C(\C)c1ccc2c(c1)OCO2 ?
GRK2 inh: 0; PABP polyA inh: -7; PABP1 MLLE inh: 4; eIF4H FP inh: -13

How did COc1ccc(S(=O)(=O)CCC(=O)NCc2ccc(C)o2)cc1 do in these assays?
GRK2 inh: 6; PABP polyA inh: 15; PABP1 MLLE inh: 15; eIF4H FP inh: 24

How did O=C(O)CSc1ncnc2scc(-c3ccccc3)c12 do in these assays?
GRK2 inh: 1; PABP polyA inh: -6; PABP1 MLLE inh: 22; eIF4H FP inh: -7; PERK inh: 0

What do the screens show for `CC(C)(C)c1ccc(/C=C2\CCn3c2nc2cc(C(=O)O)ccc2c3=O)cc1`?
GRK2 inh: 0; PABP polyA inh: 16; PABP1 MLLE inh: -12; eIF4H FP inh: 3

Results for O=C1C(CSCc2ccccc2)NC(=S)N1c1ccccc1 (stereo not drawn) ?
GRK2 inh: 0; PABP polyA inh: 108; PABP1 MLLE inh: 19; eIF4H FP inh: 13; PERK inh: 2

Results for CN1C(=O)N(C)C2(c3ccccc3)Nn3c(s/c(=C/c4ccccc4F)c3=O)=NC12c1ccccc1 (stereo not drawn) ?
GRK2 inh: 0; PABP polyA inh: -2; eIF4H FP inh: -2; PERK inh: 0

What do the screens show for `CS(=O)(=O)N(Cc1ccccc1)c1ccc(C(=O)Nc2ccccc2C(=O)O)cc1`?
GRK2 inh: 51*; PABP polyA inh: 6; PABP1 MLLE inh: 3; eIF4H FP inh: -5; GRK2 inh confirm: -3; FAM quench CP1: 96

Results for CCOc1ccc(S(=O)(=O)N2CCCC(C(=O)NCC3CCCO3)C2)cc1 (stereo not drawn) ?
GRK2 inh: 0; PABP polyA inh: 4; PABP1 MLLE inh: 7; eIF4H FP inh: -5

Results for COCCNC(=O)C1CCCN(C(=O)c2cc(C)n(C(C)(C)C)n2)CC1 (stereo not drawn) ?
PABP1 MLLE inh: 15

What do the screens show for `Cc1ccc(/C=C2/C(=N)N3N=C(CC(=O)N4CCCC4)SC3=NC2=O)cc1`?
GRK2 inh: 44*; PABP polyA inh: 3; PABP1 MLLE inh: -10; eIF4H FP inh: 13; GRK2 inh confirm: 3; FAM quench CP1: 100

Results for O=C(Cc1c(F)cccc1Cl)OCC(=O)c1ccc[nH]1 ?
GRK2 inh: 0; PABP1 MLLE inh: -6

Results for Cc1cc([N+](=O)[O-])cnc1N1CCOCC1 ?
GRK2 inh: 88*; PABP polyA inh: -1; PABP1 MLLE inh: 8; eIF4H FP inh: -1; PERK inh: 1; GRK2 inh confirm: 1; FAM quench CP1: 115

How did COc1ccc(/C=C2\N=C(c3ccc(C)cc3)OC2=O)cc1 do in these assays?
GRK2 inh: 0; PABP polyA inh: 6; PABP1 MLLE inh: -5; eIF4H FP inh: -11

What do the screens show for `O=C(CSc1cn(CCNC(=O)c2ccccc2)c2ccccc12)NCc1ccco1`?
GRK2 inh: 72*; PABP polyA inh: -3; PABP1 MLLE inh: 29; eIF4H FP inh: -2; PERK inh: 0; GRK2 inh confirm: -3; FAM quench CP1: 103

Results for CC1CCCC(NCC(O)COC(c2ccc(F)cc2)c2ccc(F)cc2)C1C (stereo not drawn) ?
GRK2 inh: 0; PABP polyA inh: 27; PABP1 MLLE inh: 5; eIF4H FP inh: 13; PERK inh: 0; GRK2 inh confirm: -5; FAM quench CP1: 102

Results for Cc1c(C)n(CCC(=O)O)c2ccccc12 ?
GRK2 inh: 2; PABP polyA inh: 8; PABP1 MLLE inh: -8; eIF4H FP inh: 4; PERK inh: 0

Results for CC(Oc1ccc(Br)cc1)C(=O)Nc1nnc(C2CC2)s1 (stereo not drawn) ?
GRK2 inh: 5; PABP1 MLLE inh: 3

What do the screens show for `CCN(CC)CCCN(C(=O)c1ccco1)c1nc(-c2ccc(Cl)cc2)cs1`?
GRK2 inh: 66*; PABP polyA inh: 7; PABP1 MLLE inh: 1; eIF4H FP inh: 0; GRK2 inh confirm: -15; FAM quench CP1: 99

How did CN1CC(=O)N(CC(=O)Nc2ccc(OCc3ccccc3)cc2)C1=O do in these assays?
GRK2 inh: 0; PABP1 MLLE inh: -52

How did C[C@H]1COC(=O)[C@H](Cc2ccc(F)cc2)C/C=C\C[C@@H](CC(=O)N(CCO)Cc2ccccc2)C(=O)N1 do in these assays?
GRK2 inh: 1; PABP1 MLLE inh: 4
